{"source": "PubChem BioAssay (EPA / NIEHS)", "note": "Records with an inconclusive call do not appear. Calls of active or inactive are those of the source. The calls were made as follows: active = hit-call score of the fitted dose curve at least 0.9, where 1 is the maximum; inconclusive = response in the unintended direction; inactive = score below 0.9.", "data": [{"molecular_target": "guinea pig Opioid, Kappa 1 Receptor (OpiateK), OPRK1 (gene 100135587) (UniProt P41144)", "sequence (P41144 whole entry, looked up)": "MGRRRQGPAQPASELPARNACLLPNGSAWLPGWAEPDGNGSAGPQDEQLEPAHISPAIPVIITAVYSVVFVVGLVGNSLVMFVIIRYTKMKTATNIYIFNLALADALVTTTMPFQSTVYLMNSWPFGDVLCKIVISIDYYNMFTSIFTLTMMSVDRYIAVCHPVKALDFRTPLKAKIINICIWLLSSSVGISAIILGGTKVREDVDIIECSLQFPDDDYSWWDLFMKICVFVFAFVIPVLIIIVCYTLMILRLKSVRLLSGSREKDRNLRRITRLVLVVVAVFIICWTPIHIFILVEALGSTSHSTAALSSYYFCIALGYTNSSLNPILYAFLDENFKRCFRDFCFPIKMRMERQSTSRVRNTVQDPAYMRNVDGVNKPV", "test": "NVS_GPCR_gOpiateK: NovaScreen (NVS) G Protein-Coupled Receptor Assay for guinea pig Opioid, Kappa 1 Receptor (OpiateK) (AID 2283252);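 also: active means reduced radioligand binding relative to DMSO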", "experimental": "NVS_GPCR_gOpiateK is a biochemical, single-readout assay that uses extracted gene-proteins from Guinea pig cerebellar membranes in a tissue-based cell-free assay. Measurements were taken 2 hours after chemical dosing in a 48-well plate.NVS_GPCR_gOpiateK is one of one assay component(s) measured or calculated from the NVS_GPCR_gOpiateK assay. It is designed to make measurements of radioligand binding, a form of binding reporter, as detected with scintillation counting signals by Filter-based radiodetection technology.Data from the assay component NVS_GPCR_gOpiateK was analyzed into 1 assay endpoint. This assay endpoint, NVS_GPCR_gOpiateK, was analyzed in the positive analysis fitting direction relative to DMSO as the negative control and baseline of activity. Using a type of binding reporter, loss-of-signal activity can be used to understand changes in the binding as they relate to the gene Oprk1. Furthermore, this assay endpoint can be referred to as a primary readout, because the performed assay has only produced 1 assay endpoint. To generalize the intended target to other relatable targets, this assay endpoint is annotated to the gpcr intended target family, where the subfamily is rhodopsin-like receptor.\nBinding assays used specific radioligands (tritiated, iodinated) with non-radioactive competitive displacement ligands in agonist or antagonist protocols (as indicated) and various reference compounds and inhibitors to titrate specific binding to receptors and transporters. Most enzyme assays (CYPs, kinases, phosphatases, proteases, HDACs) used recombinant protein and specific substrates (fluorescence mostly, some colorimetric and radioactive) and inhibitors, followed by a biochemical separation of substrate and product. All assays for the biochemical HTS were initially run in duplicate at a single concentration (10 uM for CYP450 assays and 25 uM for all others). […] Each assay was run with positive and negative controls, and concurrent controls on every plate. The follow-up (secondary) screen tested active chemical-pairs in concentration series, as well as a few additional assays not tested in the primary screen, some selected negative inactives, and several cases re-run in the concentration series for confirmatory purposes.", "values": [{"smiles": "CN(C)C(=O)C1(N2CCCCC2)CCN(CC[C@@]2(c3ccc(Cl)c(Cl)c3)CN(C(=O)c3ccccc3)CCO2)CC1", "AC50": "5.78 µM (active)"}, {"smiles": "CCCCOC(=O)c1ccc(O)cc1", "outcome": "inactive"}, {"smiles": "CCN(CC)C(=O)c1cc(S(=O)(=O)Cc2ccccc2)c(N2CCC(c3ccccc3)CC2)cc1N(CC)CCN(C)C", "AC50": "23.4 µM (active)"}, {"smiles": "O=c1[nH]sc2ccccc12", "AC50": "21.5 µM (active)"}, {"smiles": "NCc1cccc(C2CCN(C(=O)c3ccc(C#Cc4ccccc4F)o3)CC2)c1", "AC50": "25 µM (active)"}, {"smiles": "CC(C)(O)c1ccc(CNC(=O)c2cccnc2Oc2ccc3nonc3c2)cc1", "AC50": "14.3 µM (active)"}, {"smiles": "COc1cccc([C@H](O)C2CCN(CCc3ccc(F)cc3)CC2)c1OC", "AC50": "12.1 µM (active)"}, {"smiles": "O=C1c2ccccc2C(=O)N1CCc1noc(-c2ccc(CN3CCCCCC3)s2)n1", "outcome": "inactive"}, {"smiles": "COc1ccc2cc(S(=O)(=O)N[C@H](CC(=O)N[C@H](Cc3ccc(CN4[C@H](C)CCC[C@@H]4C)cc3)C(=O)N(C)C(C)C)c3ccc4c(c3)OCO4)ccc2c1", "AC50": "0.548 µM (active)"}, {"smiles": "COc1cc(C(=O)NC2CCN(C)CC2)ccc1Nc1ncc2c(n1)N(C1CCCC1)CC(F)(F)C(=O)N2C", "AC50": "23.2 µM (active)"}, {"smiles": "CN(C)c1ccc(C(=C2C=CC(=[N+](C)C)C=C2)c2ccc(N(C)C)cc2)cc1", "AC50": "4.24 µM (active)"}, {"smiles": "c1ccc(C[n+]2cccc3ccccc32)cc1", "AC50": "11.8 µM (active)"}, {"smiles": "CCCCCCCC[Si](OCC)(OCC)OCC", "outcome": "inactive"}, {"smiles": "Clc1cc(Cl)c2c(c1)N=C1CCCCCN1C2", "AC50": "10.5 µM (active)"}, {"smiles": "CCN(Cc1cccnc1)C(=O)c1cccc(Cl)c1[C@]1(C)C(=O)N(Cc2ccc(OC)cc2OC)c2ccc(Cl)cc21", "AC50": "11.1 µM (active)"}, {"smiles": "CC/C(=C(/CC)c1ccc(O)cc1)c1ccc(O)cc1", "AC50": "15.1 µM (active)"}, {"smiles": "Cc1occc1C(=O)Nc1ccc(C(=O)N2CCC(F)(F)/C(=C\\C(=O)N3CCC(N4CCCCC4)CC3)c3ccccc32)cc1", "AC50": "2.49 µM (active)"}]}]}
